# Screening data: PubChem, SRMLSC
# Spn DPM-DC inh = S. pneumoniae DPM-DC inhibition; purified DPM-DC, PK/LDH coupled NADH fluorescence; calls only at 10 µM; 65,000 compounds, 0.49% hits;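 active means the 320 compounds with the highest percent inhibition in the single-dose primary screen, excluding strongly autofluorescent ones, cut at about 32% in these data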;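 further: kinetic rate of NADH fluorescence loss reporting ADP formed by the decarboxylase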
# Fluor 339 460 = intrinsic fluorescence of library compounds, ex339/em460 – biochemical, MLSMR library, data from DPM-DC assay, artefact control, profiling panel | compound autofluorescence, ex339/em460 nm, NADH buffer; active compounds read high; 1 = no-compound wells, NADH background | fluorescence fold increase at 10 µM | 65,000 compounds, 5.5% hits | AID 709;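 active means at 10 µM, mean starting fluorescence two-fold or more over control wells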;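 further: signal is the first read of a kinetic run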
# Spn MK inh = blocks S. pneumoniae mevalonate kinase; purified MK, PK/LDH-coupled NADH absorbance 340 nm; inhibition, % at 10 µM; 65,000 compounds, 0.48% hits;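 active means ranked among the strongest by inhibition in the single 10 µM screen, a fixed top-ranked set picked for dose follow-up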
# NADH enzymes = blocks coupling enzymes of NAD/NADH assays; IC50, µM (highest dose often 10 µM), without a hit: top-dose inhibition; 65,000 compounds, 0.02% hits; coupled PK/LDH NADH assays, four targets; AID 774;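 active means single-dose screening hits from any of four coupled enzyme assays that gave an IC50 when retested across doses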;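 further: the DPM-DC format reads NADH fluorescence rather than 340 nm absorbance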
# Spn PMK inh = inhibitors of Streptococcus pneumoniae phosphomevalonate kinase; purified PMK, PK/LDH-coupled NADH absorbance 340 nm; inhibition, % at 10 µM; 65,000 compounds, 0.49% hits;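 active means top-ranked compounds by inhibition in the single 10 µM screen, taking a fixed number of the strongest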;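 further: 0% = full reaction with DMSO carrier and 100% = background rate without enzyme reaction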
# A340 absorber = absorbance at 340 nm | compound absorbance at 340 nm, fold over control | fold change at 10 µM | 65,000 tested, under 10 active;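 active means at 10 µM dose, initial 340 nm absorbance at least 2 fold that of control wells; inactive means change under 2 fold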;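 further: initial absorbance extrapolated from kinetic A340 decline of NADH oxidation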
# * = called active by the depositor; i = inactive; . = not tested or not shown; + = active, no number. Only some compounds are listed: those with a hit (about 6.3% of all), similar ones and a draw of the others.
SMILES,Spn DPM-DC inh,Fluor 339 460,Spn MK inh,NADH enzymes,Spn PMK inh,A340 absorber
COc1ccc(OC)c(NS(=O)(=O)Cc2ccccc2)c1,i,0.99,15.0,3.0%,2.0,1.02
O=C(NC1CCCCC1)c1cc2nc(-c3ccco3)cc(C(F)(F)F)n2n1,.,2.86*,15.0,4.0%,2.0,1.01
O=C(CSc1nc2[nH]ncc2c(=O)n1-c1ccccc1Br)NCc1ccco1,i,1.02,8.0,3.0%,11.0,0.99
COc1ccc(-c2cc(C(F)(F)F)nc(SCC(=O)NCc3ccco3)n2)cc1OC,.,2.73*,9.0,4.0%,12.0,1.01
CCOC(=O)c1c(C)n(OCc2ccccc2)c2ccc3c(no[n+]3[O-])c12,+,0.98,7.0,4.0%,6.0,0.99
COc1ccc(N2CCN(c3ccc(NC(=O)c4ccc5c(c4)OCO5)cc3C#N)CC2)cc1,i,1.86,7.0,7.0%,10.0,1
Cc1ccc2[nH]c3c(c2c1)CCC3=O,.,3.73*,7.0,8.0%,9.0,1
COc1ccc(OC)c(S(=O)(=O)N2c3cc(F)ccc3CCC2C)c1 (stereo not given),i,1.13,6.0,4.0%,7.0,1.01
O=C(Nc1cnn(Cc2ccccc2)c1)c1cc2nc(-c3ccco3)cc(C(F)(F)F)n2n1,.,3.34*,16.0,11.0%,5.0,1.06
CCOc1ccc(OCC(=O)N2CCOCC2)cc1,i,1.08,11.0,4.0%,0.0,1.05
O=C(Nc1cccc(NS(=O)(=O)c2ccc(S(=O)(=O)NC3CC3)cc2)c1)c1ccccn1,i,1.1,6.0,2.0%,0.0,1.04
O=S(=O)(c1cccc(-c2cn3cccnc3n2)c1)N1CCCCCC1,.,3.6*,5.0,9.0%,12.0,1.06
COc1ccc(-c2cc(C(=O)Nc3cc(C)n(Cc4ccc(Cl)cc4)n3)no2)cc1OC,i,2.21*,0.0,11.0%,16.0,1.08
CC(C)C(=O)Nc1ccc2c(c1)C(=O)N(CCC(=O)O)C2=O,.,2.3*,0.0,2.0%,4.0,1.02
CCOc1ccccc1Oc1c(C)oc2c(CN3CCN(C)CC3)c(O)ccc2c1=O,.,3.93*,9.0,12.0%,14.0,1.12
Cc1nc2c(ccc3nc(NC(=O)c4ccc5c(c4)OCCO5)sc32)s1,i,2.38*,11.0,12.0%,13.0,1.01
Cc1ccc2cc(C#N)c(NCCNC(=O)C3CC3)nc2c1C,i,3.17*,10.0,14.0%,6.0,1.01
O=C(CN1CCN(C2CCCCC2)CC1)c1ccc2cc[nH]c2c1,.,2.1*,0.0,1.0%,1.0,1.15
Cc1cc(C)n2c(SCC(=O)N(C)C3CCS(=O)(=O)C3)nnc2n1 (stereo not given),i,1.06,0.0,8.0%,25.0*,0.99
CCOc1ccc(-c2nnc(N)o2)cc1,i,1.07,2.0,4.0%,10.0,1.02
CCOC(=O)C1=C(C)NC(=O)NC1c1cc(Br)c(O)c(OC)c1 (stereo not given),i,0.78,10.0,13.0%,8.0,1.03
CC1=C(C(=O)N2CCOCC2)C(c2ccccc2F)C2=C(CCCC2=O)N1 (stereo not given),.,2.94*,6.0,4.0%,7.0,1.06
Cc1cccc(S(=O)(=O)C(C#N)c2nc3ccccc3nc2N2CCCC2)c1 (stereo not given),.,3.89*,0.0,6.0%,12.0,1.09
O=C(NCCc1ccccc1)c1ccccc1NS(=O)(=O)N1CCCC1,.,3.37*,5.0,6.0%,6.0,1.03
C=CCn1c(=O)n(CCOC)c(=O)c2sc3ccccc3c21,.,2.4*,7.0,3.0%,11.0,1.03
SMILES,Spn DPM-DC inh,Fluor 339 460,Spn MK inh,NADH enzymes,Spn PMK inh,A340 absorber
FC(F)(F)c1cccc(N2CCN(Cc3cccnc3)CC2)c1,i,1.04,56.0*,9.0%,1.0,1.01
COc1ccc(S(=O)(=O)C(C#N)c2nc3ccccc3nc2N2CCCCC2)cc1 (stereo not given),i,1.76,12.0,11.0%,0.0,1.09
CCN=c1sc(C(=O)NCCc2ccccc2)cc(=O)n1CC,i,1.03,0.0,8.0%,25.0*,1.05
CCOc1ccc(NC(=O)COC(=O)c2cccnc2)cc1,i,0.99,7.0,5.0%,9.0,0.98
COc1ccc(Cn2nnc3c(=O)[nH]c(C(=O)NCCc4ccc(F)cc4)nc32)cc1OC,i,1.07,6.0,7.0%,14.0,1.01
CC1(C)CC(=O)C(C=NCC2CCN(C(=O)Nc3ccccc3)CC2)=C(O)C1,i,1.11,2.0,1.0%,0.0,1.05
CCOC(=O)C1=C(C)N2C(=C(C#N)[C@@H]1c1ccc(C(=O)OC)cc1)SC[C@@]2(O)C(C)(C)C,i,1.19,3.0,5.0%,11.0,1.05
O=C(NCc1ccc2c(c1)OCO2)c1c[nH]c2ccc(S(=O)(=O)N3CCOCC3)cc2c1=O,i,2.04*,2.0,10.0%,17.0,1.05
O=C(c1ccc(Cl)c(F)c1F)N1CCCC1,i,1.06,2.0,1.0%,8.0,1.07
O=C(O)c1ccccc1NS(=O)(=O)c1ccc2c3c(cccc13)C(=O)N2,i,1.09,13.0,7.0%,8.0,1.01
CCOc1ccc(Nc2nc(NCCN3CCOCC3)nc(OC)n2)cc1,i,1.06,0.0,5.0%,16.0,0.99
CCN(CC)CCNc1nc(-c2ccco2)c2c(c1C#N)CC(C)(C)OC2,.,2.33*,0.0,3.0%,6.0,1.06
C=CCc1c(C)c(C#N)c2nc3ccccc3n2c1N1CCN(C)CC1,i,1.13,6.0,7.0%,4.0,1.04
CCn1c(Sc2ccc(N)cc2Cl)nc2ccccc21,i,1.12,0.0,0.0%,0.0,1.07
CCOC(=O)CSC(C)C(=O)Nc1nnc(C(C)C)s1 (stereo not given),i,1.12,3.0,1.0%,0.0,1.04
O=C(NC1CCCC1)c1cnn2c(C(F)(F)F)cc(-c3ccc4c(c3)OCO4)nc12,i,2.14*,0.0,9.0%,15.0,1.06
CC(C)Cn1cc(C(=O)NCc2cccs2)c2c3ccccc3n(C)c2c1=O,i,2.65*,3.0,8.0%,8.0,1.05
Nc1nc(C2CCCN2S(=O)(=O)c2ccc(Cl)cc2)cs1 (stereo not given),i,1.04,3.0,5.0%,13.0,1
COc1cccc(C2=NOC(C(=O)Nc3cccc(C(C)=O)c3)C2)c1OC (stereo not given),i,1.03,5.0,6.0%,12.0,0.98
Cc1ccc(-c2cc(C(F)F)n3ncc(C(=O)NCc4ccco4)c3n2)cc1,.,2.32*,6.0,4.0%,2.0,1.1
O=S(=O)(c1ccc(Cl)c(C(F)(F)F)c1)N1CCN(CC(O)COCC2CCCO2)CC1 (stereo not given),i,1.09,18.0,10.0%,12.0,1.01
COc1ccccc1OCc1nc2c3c(-c4ccccc4)c(-c4ccccc4)oc3ncn2n1,.,3.24*,2.0,2.0%,1.0,1.16
O=C(c1cc(-c2ccco2)on1)N1CCN(C(c2ccccc2)c2ccccc2)CC1,i,1.09,4.0,3.0%,4.0,1.01
Cc1nc2nc(-c3cccs3)cn2nc1C,.,3.72*,11.0,12.0%,13.0,1.03
CCOC(=O)c1cnn2c(C(F)F)cc(C3CC3)nc12,i,1.83,2.0,10.0%,7.0,1.05
CCOc1ccc(-c2n[nH]c(C)c2Oc2ccc(OC)cc2)c(O)c1,i,1.08,9.0,6.0%,9.0,1.01
